# Where “and” joins values, the source holds several entries; their conditions need not be identical. Equal values may be shown once. Inconclusive results are not listed. Entries that show only a call come without a potency. Values without a mark were called inactive. Calls of active or inactive are those of the source. Unless noted, calls come from the whole dose curve; as a rule, active = well fitted curve in the direction sought with a large enough effect; inconclusive = small, poorly fitted or top-dose-only effect, or another doubt; inactive = no such curve, though single readings can be large; an effect the other way counts as inactive or inconclusive.
# Columns and labels:
# [1] = target: Calcium and integrin-binding protein 1 (Homo sapiens) (UniProt Q99828); experiment: Primary qHTS for Identification of Calcium Integrin Binding Protein 1 (CIB1) Competitor (AID 1508620);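 note: GST tagged CIB1 binding a fluorescein labelled alphaIIb integrin peptide tracer; top concentration of the series differs between compounds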
# Outline: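 Fluorescence polarization competition: GST-tagged CIB1 (1 uM final) preincubated with compound 15 min at room temperature, then FITC-labelled alphaIIb peptide (100 nM final) added. After 15 min at room temperature, polarization read at Ex 480/Em 540.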
# [2] = Primary qHTS for small molecule stabilizers of the endoplasmic reticulum resident proteome: Secreted ER Calcium Modulated Protein (SERCaMP) assay (AID 1508630)
# Outline: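 GLuc-SERCaMP-expressing SH-SY5Y cells, pretreated 16 h with compound, are challenged with thapsigargin to empty ER calcium stores; after 4 h, coelenterazine is added directly to the medium and luminescence is imaged.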
# [3] = target: Cytochrome P450 2D6 (Homo sapiens) (UniProt P10635); experiment: Cytochrome P450 family 2 subfamily D member 6 (CYP2D6) small molecule antagonists: luciferase biochemical (cell-free) qHTS assay (AID 1645840; active = well fitted curve in the direction sought with a large enough effect in the repeat runs; an effect the other way counts as inactive or inconclusive; note: nearly all actives have a fitted effect of over 55% in size; note: potency is the fitted concentration of half-maximal effect; for activity change, negative = inhibition: series mostly up to about 57 µM)
# Outline: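 P450-Glo luminescent screen: recombinant CYP2D6 enzyme–proluciferin substrate mix preincubated with compound 10 min at room temperature, then NADPH regeneration added for 1 h at room temperature. Detection reagent added for 20 min; luciferin light read as relative luminescence units.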
# [4] = Primary qHTS for inhibitors of nuclear receptor binding SET domain protein 2 (NSD2) in an isogenic RCH-ACV NSD2 p.E1099K mutant (9B) (AID 1645876); note: nearly all actives have a fitted effect of over 70% in size; note: potency is the fitted concentration of half-maximal effect
# [5] = Primary qHTS for inhibitors of nuclear receptor binding SET domain protein 2 (NSD2) in an RCH-ACV wild type WT cells (2C) (AID 1645877); note: nearly all actives have a fitted effect of over 70% in size; note: potency is the fitted concentration of half-maximal effect
# [6] = target: Cytochrome P450 2C9 (Homo sapiens) (UniProt P11712); experiment: Cytochrome P450 family 2 subfamily C member 9 (CYP2C9) small molecule antagonists: luciferase biochemical (cell-free) qHTS assay (AID 1645842; active = well fitted curve in the direction sought with a large enough effect in the repeat runs; an effect the other way counts as inactive or inconclusive; note: nearly all actives have a fitted effect of over 55% in size; note: potency is the fitted concentration of half-maximal effect; for activity change, negative = inhibition: series mostly up to about 57 µM)
# Outline: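 Luminescence, after 20 min with luciferin detection reagent, reflected CYP2C9 turnover during a 1 h NADPH-driven reaction at 37C. Enzyme-substrate mix contained 0.4% bovine serum albumin and was preincubated with compound 10 min at room temperature.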
# [7] = target: Cytochrome P450 3A4 (Homo sapiens) (UniProt P08684); experiment: Cytochrome P450 family 3 subfamily A member 4 (CYP3A4) small molecule antagonists: luciferase qHTS assay (AID 1645841; active = well fitted curve in the direction sought with a large enough effect in the repeat runs; an effect the other way counts as inactive or inconclusive; note: nearly all actives have a fitted effect of over 45% in size)
# Outline: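 P450-Glo CYP3A4 enzyme with proluciferin substrate preincubated 10 min with compound at room temperature, then NADPH regeneration 1 h. Luciferin detection reagent added for 20 min; luminescence recorded. Ketoconazole positive control.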
# [8] = target: N-terminal Xaa-Pro-Lys N-methyltransferase 1 (Homo sapiens) (UniProt Q9BV86); experiment: Confirmatory qHTS for Inhibitors of N-terminal methyltransferase 1 (NTMT1): MTaseGlo Assay (AID 1645874);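 note: luminescence from SAH made as NTMT1 methylates SPKRIA peptide using SAM; series mostly up to about 100 µM; nearly all actives have a fitted effect of over 65% in size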
# Outline: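 Preincubation of NTMT1 (125 nM) plus SAM (100 uM) with test compounds lasted 15 min; methylation of 1 uM SPKRIA then proceeded 30 min in the dark at room temperature. Luciferase signal reported SAH produced.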
# [9] = target: Rap guanine nucleotide exchange factor 3 (Homo sapiens) (UniProt O95398); experiment: Confirmatory qHTS for agonist of cAMP-regulated guanine nucleotide exchange factor 3 (EPAC1) (AID 1645881);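 note: EPAC1 catalysed release of BODIPY-GDP from Rap1B seen as fluorescence loss; nearly all actives have a fitted effect of over 75% in size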
# [10] = target: Rap guanine nucleotide exchange factor 4 (Homo sapiens) (UniProt Q8WZA2); experiment: Confirmatory qHTS for agonist of cAMP-regulated guanine nucleotide exchange factor 4 (EPAC2) (AID 1645884);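 note: nucleotide exchange releases bodipy-GDP from Rap1 and this lowers its fluorescence; nearly all actives have a fitted effect of over 65% in size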
# [11] = target: Rap guanine nucleotide exchange factor 4 (Homo sapiens) (UniProt Q8WZA2); experiment: Confirmatory qHTS for antagonist of cAMP-regulated guanine nucleotide exchange factor 4 (EPAC2) (AID 1645885); note: nearly all actives have a fitted effect of over 25% in size
# [12] = target: Rap guanine nucleotide exchange factor 3 (Homo sapiens) (UniProt O95398); experiment: Counterscreen qHTS for antagonist of cAMP-regulated guanine nucleotide exchange factor 3 (EPAC1) (AID 1645888);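 note: fluorescence loss as bound BODIPY-GDP is released from Rap1B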
# Outline: (§1)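 Rap1B–BODIPY-GDP (250 nM) with 50 uM GDP; compounds pin-transferred to 9.74 nM–152 uM final (activator) or from 7.32 nM upwards (inhibitor). Fluorescence Ex/Em 480/540 nm read at 5 and 30 min, then after adding cAMP or buffer, at room temperature.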
# [13] = target: Rap guanine nucleotide exchange factor 3 (Homo sapiens) (UniProt O95398); experiment: Counterscreen qHTS for agonist of cAMP-regulated guanine nucleotide exchange factor 3 (EPAC1) (AID 1645889); note: nearly all actives have a fitted effect of over 40% in size
# Outline: as §1
# Cytochrome P450 2D6 (Homo sapiens), sequence (P10635 whole entry, looked up): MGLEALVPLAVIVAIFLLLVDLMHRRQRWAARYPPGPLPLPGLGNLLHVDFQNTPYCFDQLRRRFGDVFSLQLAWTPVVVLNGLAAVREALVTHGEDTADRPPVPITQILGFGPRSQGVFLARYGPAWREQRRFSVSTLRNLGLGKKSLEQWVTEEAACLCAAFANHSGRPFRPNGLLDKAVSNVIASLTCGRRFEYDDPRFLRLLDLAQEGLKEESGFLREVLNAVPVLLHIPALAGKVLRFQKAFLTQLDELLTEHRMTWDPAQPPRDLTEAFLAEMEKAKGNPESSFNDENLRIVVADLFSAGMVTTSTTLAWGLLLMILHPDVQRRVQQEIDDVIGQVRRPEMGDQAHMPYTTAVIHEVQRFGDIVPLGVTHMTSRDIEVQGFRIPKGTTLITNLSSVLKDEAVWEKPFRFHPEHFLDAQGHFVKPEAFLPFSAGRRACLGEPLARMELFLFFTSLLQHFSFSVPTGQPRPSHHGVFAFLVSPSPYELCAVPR
# Cytochrome P450 2C9 (Homo sapiens), sequence (P11712 whole entry, looked up): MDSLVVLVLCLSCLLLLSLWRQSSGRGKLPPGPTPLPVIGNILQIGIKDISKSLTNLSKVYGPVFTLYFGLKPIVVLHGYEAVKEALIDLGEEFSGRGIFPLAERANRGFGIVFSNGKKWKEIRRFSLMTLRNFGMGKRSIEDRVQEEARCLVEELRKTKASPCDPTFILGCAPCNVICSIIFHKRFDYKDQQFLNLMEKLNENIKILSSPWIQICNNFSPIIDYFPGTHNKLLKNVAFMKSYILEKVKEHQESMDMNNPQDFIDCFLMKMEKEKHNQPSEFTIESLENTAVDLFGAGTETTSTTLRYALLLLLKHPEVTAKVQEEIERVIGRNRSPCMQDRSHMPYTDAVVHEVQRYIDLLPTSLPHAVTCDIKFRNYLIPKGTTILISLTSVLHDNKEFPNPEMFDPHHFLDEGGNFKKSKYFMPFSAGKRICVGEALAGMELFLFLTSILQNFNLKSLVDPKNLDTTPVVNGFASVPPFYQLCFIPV
# Calcium and integrin-binding protein 1 (Homo sapiens), sequence (Q99828 whole entry, looked up): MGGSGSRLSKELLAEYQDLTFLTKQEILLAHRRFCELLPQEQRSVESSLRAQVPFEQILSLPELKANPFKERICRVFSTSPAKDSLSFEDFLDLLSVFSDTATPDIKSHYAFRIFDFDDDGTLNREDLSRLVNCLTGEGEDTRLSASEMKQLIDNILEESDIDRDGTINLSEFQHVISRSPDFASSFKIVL
# Rap guanine nucleotide exchange factor 3 (Homo sapiens), sequence (O95398 whole entry, looked up): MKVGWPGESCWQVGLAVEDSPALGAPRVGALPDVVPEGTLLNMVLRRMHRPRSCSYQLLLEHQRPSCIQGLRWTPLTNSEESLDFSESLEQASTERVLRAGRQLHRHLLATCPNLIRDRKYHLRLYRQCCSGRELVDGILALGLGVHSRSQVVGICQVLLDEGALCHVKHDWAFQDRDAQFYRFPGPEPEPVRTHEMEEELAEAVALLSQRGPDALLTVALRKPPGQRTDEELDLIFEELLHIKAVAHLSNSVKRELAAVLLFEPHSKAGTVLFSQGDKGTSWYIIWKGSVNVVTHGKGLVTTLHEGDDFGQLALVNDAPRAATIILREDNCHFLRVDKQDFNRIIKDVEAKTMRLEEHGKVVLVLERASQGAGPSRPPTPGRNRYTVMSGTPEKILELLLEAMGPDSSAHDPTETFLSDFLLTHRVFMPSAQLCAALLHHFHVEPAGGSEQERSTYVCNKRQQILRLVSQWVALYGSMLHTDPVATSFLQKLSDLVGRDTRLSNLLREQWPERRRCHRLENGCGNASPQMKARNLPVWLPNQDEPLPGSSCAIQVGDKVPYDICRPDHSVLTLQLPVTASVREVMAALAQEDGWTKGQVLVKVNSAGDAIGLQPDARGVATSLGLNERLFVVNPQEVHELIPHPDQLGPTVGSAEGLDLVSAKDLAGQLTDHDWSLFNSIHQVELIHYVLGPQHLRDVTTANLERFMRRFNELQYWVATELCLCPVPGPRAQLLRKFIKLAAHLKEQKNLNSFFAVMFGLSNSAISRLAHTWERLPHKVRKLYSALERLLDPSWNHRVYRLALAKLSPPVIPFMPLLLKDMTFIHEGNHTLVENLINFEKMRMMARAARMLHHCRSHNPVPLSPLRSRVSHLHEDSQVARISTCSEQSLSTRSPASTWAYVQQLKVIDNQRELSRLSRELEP
# Rap guanine nucleotide exchange factor 4 (Homo sapiens), sequence (Q8WZA2 whole entry, looked up): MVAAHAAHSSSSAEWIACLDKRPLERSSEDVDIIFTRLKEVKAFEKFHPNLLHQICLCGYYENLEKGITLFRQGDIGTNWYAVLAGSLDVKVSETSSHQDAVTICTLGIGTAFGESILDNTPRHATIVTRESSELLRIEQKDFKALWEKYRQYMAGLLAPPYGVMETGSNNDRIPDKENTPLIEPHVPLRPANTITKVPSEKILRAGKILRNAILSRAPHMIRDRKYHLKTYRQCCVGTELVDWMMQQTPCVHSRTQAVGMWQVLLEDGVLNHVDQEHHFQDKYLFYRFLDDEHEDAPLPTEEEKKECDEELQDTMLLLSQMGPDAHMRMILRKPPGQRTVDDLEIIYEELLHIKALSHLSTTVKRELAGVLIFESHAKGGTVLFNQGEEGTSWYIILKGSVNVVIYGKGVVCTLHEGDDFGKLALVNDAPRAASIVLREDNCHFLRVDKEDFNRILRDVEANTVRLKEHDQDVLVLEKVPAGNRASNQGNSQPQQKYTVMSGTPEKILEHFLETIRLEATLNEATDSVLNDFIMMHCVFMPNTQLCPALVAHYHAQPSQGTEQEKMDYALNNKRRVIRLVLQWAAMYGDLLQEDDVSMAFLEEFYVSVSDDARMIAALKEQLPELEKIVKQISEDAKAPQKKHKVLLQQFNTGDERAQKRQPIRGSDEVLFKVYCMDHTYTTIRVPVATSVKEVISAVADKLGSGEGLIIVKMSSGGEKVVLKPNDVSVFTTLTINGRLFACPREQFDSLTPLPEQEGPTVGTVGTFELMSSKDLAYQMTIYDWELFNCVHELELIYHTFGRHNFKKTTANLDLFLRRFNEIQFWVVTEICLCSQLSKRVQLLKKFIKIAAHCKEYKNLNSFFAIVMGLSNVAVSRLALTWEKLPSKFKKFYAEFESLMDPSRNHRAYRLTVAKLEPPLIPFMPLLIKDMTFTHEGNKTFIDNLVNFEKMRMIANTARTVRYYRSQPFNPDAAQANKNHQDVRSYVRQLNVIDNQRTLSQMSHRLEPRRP
# N-terminal Xaa-Pro-Lys N-methyltransferase 1 (Homo sapiens), sequence (Q9BV86 whole entry, looked up): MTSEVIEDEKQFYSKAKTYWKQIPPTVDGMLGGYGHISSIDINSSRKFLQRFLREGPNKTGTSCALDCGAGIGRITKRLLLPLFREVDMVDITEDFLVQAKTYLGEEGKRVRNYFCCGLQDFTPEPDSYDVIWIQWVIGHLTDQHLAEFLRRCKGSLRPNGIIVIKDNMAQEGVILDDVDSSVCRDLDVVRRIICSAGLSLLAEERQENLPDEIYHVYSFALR
# Cytochrome P450 3A4 (Homo sapiens), sequence (P08684 whole entry, looked up): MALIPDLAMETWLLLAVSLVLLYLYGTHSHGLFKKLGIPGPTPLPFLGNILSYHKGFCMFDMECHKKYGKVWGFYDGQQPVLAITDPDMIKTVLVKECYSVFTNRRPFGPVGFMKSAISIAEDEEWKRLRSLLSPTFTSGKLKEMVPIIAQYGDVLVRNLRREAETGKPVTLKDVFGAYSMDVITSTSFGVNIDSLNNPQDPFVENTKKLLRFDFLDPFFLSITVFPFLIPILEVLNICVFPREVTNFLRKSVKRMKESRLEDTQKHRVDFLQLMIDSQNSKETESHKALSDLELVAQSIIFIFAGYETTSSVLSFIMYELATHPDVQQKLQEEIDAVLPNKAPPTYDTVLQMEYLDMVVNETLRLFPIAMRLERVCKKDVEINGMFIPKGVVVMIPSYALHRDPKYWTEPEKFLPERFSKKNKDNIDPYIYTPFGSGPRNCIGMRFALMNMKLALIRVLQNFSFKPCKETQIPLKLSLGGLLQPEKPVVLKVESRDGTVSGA
smiles,measurement,setting,value
Nc1ncnc2c1c(-c1cccc(OCc3ccccc3)c1)cn2C1CC(CN2CCC2)C1 (configuration not stated),Potency,[1],inactive
same,Potency,[2],inactive
same,Potency,[3],12 µM (active)
same,Potency,[4],4.59 µM (active)
same,Potency,[5],2.9 µM (active)
C[C@@]1(c2cc(-c3cncnc3)c(F)cc2F)CCSC(N)=N1,Potency,[1],inactive
same,Potency,[2],inactive
same,Potency,[3],6.74 µM (active)
same,Potency,[6],16.9 µM (active)
same,Potency,[4],inactive
same,Potency,[5],inactive
CCNC(=O)Nc1ccc(Oc2ncnc(N)c2C=NOC)cc1Cl,Potency,[1],inactive
same,Potency,[2],inactive
same,Potency,[3],inactive
same,Potency,[6],inactive
CC(C)(OCc1nn(Cc2ccccc2)c2ccccc12)C(=O)O,Potency,[1],inactive
same,Potency,[2],inactive
same,outcome,[7],inactive
same,Potency,[6],inactive
same,Potency,[4],inactive
same,Potency,[5],inactive
CCNC(=O)c1noc(-c2cc(C(C)C)c(O)cc2O)c1-c1ccc(CN2CCOCC2)cc1,Potency,[1],inactive
same,Potency,[2],inactive
same,Potency,[3],1.34 µM (active)
same,Potency,[6],2.39 µM (active)
same,Potency,[8],inactive
same,Potency,[4],18.3 nM (active) and 11.8 nM (active)
same,Potency,[5],18.3 nM (active) and 13.2 nM (active)
C[C@@H]1CCO[C@H]2Cn3cc(C(=O)NCc4ccc(F)cc4F)c(=O)c(O)c3C(=O)N12,Potency,[1],inactive
same,Potency,[2],inactive
same,Potency,[6],inactive
same,Potency,[4],20.5 µM (active)
Cc1ccc(NC(=O)c2cccc(N(C)C)c2)cc1NC(=O)c1ccc(O)cc1,Potency,[1],inactive
same,Potency,[2],inactive
same,Potency,[6],7.56 µM (active)
CC(C)CNc1ccnc(NCc2csc(-c3ccccc3)n2)n1,Potency,[1],inactive
same,Potency,[2],inactive
same,Potency,[3],1.2 µM (active)
same,Potency,[6],10.7 µM (active)
same,Potency,[4],5.9 µM (active)
same,Potency,[5],8.33 µM (active)
CSc1cccc(Nc2ncc3cc(-c4c(Cl)cccc4Cl)c(=O)n(C)c3n2)c1,Potency,[1],inactive
same,Potency,[2],inactive
same,Potency,[3],inactive
same,Potency,[6],4.25 µM (active)
same,Potency,[4],2.06 µM (active)
same,Potency,[5],2.06 µM (active)
CNC(=O)[C@H](Cc1ccccc1)NC(=O)[C@H](CC(C)C)[C@H](CSc1cccs1)C(=O)NO,Potency,[1],inactive
same,Potency,[2],inactive
same,Potency,[3],inactive
same,Potency,[6],inactive
same,Potency,[4],inactive
same,Potency,[5],inactive
O=c1[nH]nc(OCCCc2ccc(Cl)cc2)c(NCc2cccnc2)c1Br,Potency,[1],inactive
same,Potency,[2],inactive
same,Potency,[3],10.7 µM (active)
same,Potency,[6],1.51 µM (active)
same,Potency,[4],8.17 µM (active)
same,Potency,[5],9.16 µM (active)
O=C(Nc1cccc(C(F)(F)F)c1)Nc1cc(S(=O)(=O)NC2CC2)ccc1-c1ccsc1,Potency,[1],inactive
same,Potency,[2],inactive
same,Potency,[3],5.35 µM (active)
same,Potency,[6],3.38 µM (active)
same,Potency,[4],23.5 µM (active)
same,Potency,[5],23 µM (active)
Cc1cc(-c2ncc(CC(=O)Nc3ccc(-c4cnccn4)cn3)cc2C)ccn1,Potency,[1],inactive
same,Potency,[2],inactive
same,Potency,[6],inactive
same,Potency,[8],inactive
NC(=O)c1nnn(Cc2cc(Cl)c(C(=O)c3ccc(Cl)cc3)c(Cl)c2)c1N,Potency,[1],inactive
same,Potency,[2],inactive
same,Potency,[3],26.8 µM (active)
same,Potency,[9],inactive
same,activation,[10],"5.43% [at 17.1 µM, percent relative to cAMP agonist control]"
same,"activity change, negative = inhibition",[11],-14.9% [at 12.7 µM]
same,outcome,[12],inactive
same,outcome,[13],inactive
CC(C)CN(C[C@@H](O)[C@H](Cc1ccccc1)NC(=O)O[C@H]1CO[C@H]2OCC[C@H]21)S(=O)(=O)c1ccc(N)cc1,Potency,[1],inactive
same,Potency,[2],inactive
same,Potency,[6],7.56 µM (active)
CC[C@H](CC#N)OC(=O)N[C@@H](C)c1cccc(NC(=O)Nc2ccc(-c3cnco3)c(OC)c2)c1,Potency,[1],inactive
same,Potency,[2],inactive
same,Potency,[3],0.338 µM (active)
same,Potency,[6],0.0756 µM (active)
same,Potency,[4],129 nM (active) and 166 nM (active)
same,Potency,[5],0.23 µM (active)
Cc1cc(C(C)Nc2ccccc2)c2nc(N3CCOCC3)cc(=O)n2c1 (configuration not stated),Potency,[1],inactive
same,Potency,[2],inactive
same,Potency,[3],inactive
same,Potency,[6],1.07 µM (active)
same,Potency,[4],2.3 µM (active) and 2.63 µM (active)
Cc1cnc(Nc2cccc(CN3CCOCC3)c2)nc1Nc1cccc(S(=O)(=O)NC(C)(C)C)c1,Potency,[1],inactive
same,Potency,[2],inactive
same,Potency,[3],15.1 µM (active)
same,Potency,[6],5.35 µM (active)
same,Potency,[4],0.515 µM (active)
same,Potency,[5],0.515 µM (active)
CN1CCC(COc2cnc(-c3cccc(Cn4nc(-c5cccc(C#N)c5)ccc4=O)c3)nc2)CC1,Potency,[1],inactive
same,Potency,[2],inactive
same,Potency,[3],inactive
same,Potency,[6],16.9 µM (active)
same,Potency,[4],11.8 µM (active) and 16.3 µM (active)

# From PubChem BioAssay (NCATS)
